# PubChem BioAssay (Tox21)
# Values without a mark were called inactive. Results filed as inconclusive are left out. Where a call stands in place of a potency, no number is given. Calls of active or inactive are those of the source. Unless noted, the call rests on the fitted dose curve.
# Columns and labels:
# [1] = biological target: Acetylcholinesterase (Homo sapiens) (UniProt P22303); assay: Acetylcholinesterase (AChE) small molecule antagonists: enzyme-based qHTS assay (AID 1347397); details: Potency: AChE enzyme activity inhibition; outcome: AChE enzyme activity inhibition; further: nearly all actives have a fitted effect of over 55% in size; further: potency means the concentration at half of the fitted maximal effect
# Sequence of Acetylcholinesterase (Homo sapiens) (P22303 whole entry, looked up): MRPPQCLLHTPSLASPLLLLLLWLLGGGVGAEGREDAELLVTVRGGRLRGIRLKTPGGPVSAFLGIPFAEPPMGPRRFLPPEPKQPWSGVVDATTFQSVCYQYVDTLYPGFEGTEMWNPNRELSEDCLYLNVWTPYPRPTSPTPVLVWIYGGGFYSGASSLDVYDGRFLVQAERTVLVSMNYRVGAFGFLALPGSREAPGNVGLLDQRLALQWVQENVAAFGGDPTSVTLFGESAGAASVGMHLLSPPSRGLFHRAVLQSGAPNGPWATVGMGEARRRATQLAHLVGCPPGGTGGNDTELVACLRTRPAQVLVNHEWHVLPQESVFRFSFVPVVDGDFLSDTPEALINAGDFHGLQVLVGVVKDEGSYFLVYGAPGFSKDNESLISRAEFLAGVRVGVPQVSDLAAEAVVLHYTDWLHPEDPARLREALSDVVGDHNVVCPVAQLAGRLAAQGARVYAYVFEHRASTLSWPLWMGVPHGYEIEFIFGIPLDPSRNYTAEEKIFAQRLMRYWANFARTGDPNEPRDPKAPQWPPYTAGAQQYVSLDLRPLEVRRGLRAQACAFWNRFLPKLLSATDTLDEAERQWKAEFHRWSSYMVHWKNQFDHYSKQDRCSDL
# How it was run: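 rhAChE 50 mU/mL (dispensed) + cpd or DMSO, 30 min RT; add DTNB/acetylthiocholine cocktail, 10 min RT; colorimetric thiocholine readout. qHTS, 1536-well format.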
# [2] = biological target: Acetylcholinesterase (Homo sapiens) (UniProt P22303); assay: Acetylcholinesterase (AChE) small molecule antagonists: fluorescence cell-based qHTS assay (AID 1347398); details: Potency: AChE activity; outcome: AChE activity; further: nearly all actives have a fitted effect of over 50% in size; further: potency means the concentration at half of the fitted maximal effect
# How it was run: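 Read-out is Thiolite Green fluorescence at Ex/Em = 490/520 nm, formed by reaction with thiocholine released when cellular AChE in SH-SY5Y cells hydrolyzes acetylthiocholine. Compounds were preincubated 30 min at 37 C before substrate.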
# [3] = biological target: Acetylcholinesterase (Homo sapiens) (UniProt P22303); assay: Acetylcholinesterase (AChE) small molecule antagonists: enzyme-based qHTS assay with human liver microsomes (AID 1347399); details: Potency: qHTS inhibition; outcome: qHTS inhibition; further: nearly all actives have a fitted effect of over 60% in size
# How it was run: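 Recombinant human AChE (50 mU/mL in the enzyme mix) and human liver microsomes (0.25 mg/mL final) were preincubated with compound and NADPH (0.25 mg/mL final) for 30 min at 37 C. Acetylthiocholine/DTNB was then added; thiocholine was read colorimetrically after 10 min at room temperature.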
# [4] = qHTS assay for small molecule agonists of the p53 signaling pathway (AID 651631); further: nearly all actives have a fitted effect of over 15% in size
# How it was run: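 Read-out is beta-lactamase FRET fluorescence measured 2 h after substrate addition at room temperature, in HCT-116 cells with a p53 response element-driven reporter exposed to compounds for 16 h at 37 °C.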
# [5] = biological target: Glucocorticoid receptor (Homo sapiens) (UniProt P04150); assay: qHTS assay to identify small molecule antagonists of the glucocorticoid receptor (GR) signaling pathway (AID 720692; active means well fitted inhibition curve with a large enough effect in the signal ratio in the repeat runs, not every such curve was filed as active; the % refers to the signal ratio)
# Sequence of Glucocorticoid receptor (Homo sapiens) (P04150 whole entry, looked up): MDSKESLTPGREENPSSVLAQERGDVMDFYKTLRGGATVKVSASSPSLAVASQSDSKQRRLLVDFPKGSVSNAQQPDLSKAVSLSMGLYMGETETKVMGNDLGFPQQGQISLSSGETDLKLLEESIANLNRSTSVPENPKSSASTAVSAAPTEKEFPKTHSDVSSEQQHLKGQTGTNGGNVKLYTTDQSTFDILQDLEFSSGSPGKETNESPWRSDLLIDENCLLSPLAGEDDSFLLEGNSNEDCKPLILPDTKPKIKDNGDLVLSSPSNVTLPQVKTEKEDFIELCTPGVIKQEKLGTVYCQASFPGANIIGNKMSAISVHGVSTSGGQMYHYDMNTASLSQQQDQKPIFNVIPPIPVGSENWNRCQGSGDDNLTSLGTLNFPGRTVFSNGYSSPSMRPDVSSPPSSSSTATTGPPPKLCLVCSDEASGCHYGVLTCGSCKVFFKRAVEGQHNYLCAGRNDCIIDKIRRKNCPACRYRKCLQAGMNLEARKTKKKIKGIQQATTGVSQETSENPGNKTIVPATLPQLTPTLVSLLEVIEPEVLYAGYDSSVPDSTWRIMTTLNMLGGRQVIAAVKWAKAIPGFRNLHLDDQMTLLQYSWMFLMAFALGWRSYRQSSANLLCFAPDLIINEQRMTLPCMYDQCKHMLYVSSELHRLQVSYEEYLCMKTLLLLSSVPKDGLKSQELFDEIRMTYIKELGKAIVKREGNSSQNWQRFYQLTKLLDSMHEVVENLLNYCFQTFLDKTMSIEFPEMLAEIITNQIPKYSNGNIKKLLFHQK
# How it was run: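 Dexamethasone (5 nM final) stimulated a stably integrated GRE-beta-lactamase reporter in HeLa cells during 18 h co-incubation with compounds; signal was quantified as fluorescence intensity of B/G FRET substrate after 2 h.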
compound,measurement,setting,value
OCCC1CCCCN1 (stereo not given),Potency,[1],inactive
same,Potency,[2],inactive
same,Potency,[3],inactive
CC(O)COC(C)(C)C (stereo not given),Potency,[1],inactive
same,Potency,[2],inactive
same,Potency,[3],inactive
CC(C)NCCCC1(C(N)=O)c2ccccc2-c2ccccc21,Potency,[1],inactive
same,Potency,[2],inactive
same,Potency,[3],inactive
NCCCCCCNCCCCCCN,Potency,[1],inactive
same,Potency,[2],39.3 µM (active)
same,Potency,[3],inactive
O=C1c2ccccc2C(=O)c2cc(Cl)ccc21,"activity change, negative = inhibition",[1],-1.23% [at 10.5 µM]
same,"activity change, negative = inhibition",[2],0% [at 10.5 µM]
same,"activity change, negative = inhibition",[3],0.0166% [at 10.5 µM]
CCN1CCN(c2cc3c(cc2F)c(=O)c(C(=O)O)cn3C2CC2)CC1,Potency,[1],inactive
same,Potency,[2],inactive
same,Potency,[3],inactive
CN(C)CCOCCN(C)CCO,Potency,[1],inactive
same,Potency,[2],inactive
same,Potency,[3],inactive
CCN1CCC[C@H]1CNC(=O)c1cc(S(N)(=O)=O)ccc1OC,Potency,[1],inactive
same,Potency,[2],inactive
same,Potency,[3],inactive
Cc1cncc(C)c1,Potency,[1],inactive
same,Potency,[2],inactive
same,Potency,[3],inactive
O=CC=C(c1ccccc1)c1ccccc1,Potency,[1],inactive
same,Potency,[2],inactive
same,Potency,[3],inactive
NC(N)=NN=C(/C=C/c1ccc([N+](=O)[O-])o1)/C=C/c1ccc([N+](=O)[O-])o1,Potency,[1],inactive
same,Potency,[2],inactive
same,Potency,[3],inactive
O=[N+]([O-])c1cc(Cl)c(Cl)c(Cl)c1Cl,Potency,[1],inactive
same,Potency,[2],inactive
same,Potency,[3],inactive
Cc1ccc(N)cc1O,Potency,[1],inactive
same,Potency,[2],inactive
same,Potency,[3],inactive
Cn1c(N)c(N=O)c(=O)n(C)c1=O,Potency,[1],inactive
same,Potency,[2],inactive
same,Potency,[3],inactive
COc1cc2nc(N3CCN(C(=O)c4ccco4)CC3)nc(N)c2cc1OC,"activity change, negative = inhibition",[1],-11.6% [at 23.6 µM]
same,"activity change, negative = inhibition",[2],-22.9% [at 23.8 µM]
same,"activity change, negative = inhibition",[3],-0.588% [at 23.6 µM]
CCCN(CCC)C(=O)C(CCC(=O)O)NC(=O)c1ccccc1 (stereo not given),Potency,[1],inactive
same,Potency,[2],inactive
same,Potency,[3],inactive
CCCCCC(=O)CC,Potency,[1],inactive
same,Potency,[2],inactive
same,Potency,[3],inactive
CCSCC,Potency,[1],inactive
same,Potency,[2],inactive
same,Potency,[3],inactive
CCOC(=O)C1CC(=O)C(=C(O)C2CC2)C(=O)C1 (stereo not given),Potency,[1],inactive
same,Potency,[2],inactive
same,Potency,[3],inactive
CC12CCC(C(=O)C1=O)C2(C)C (stereo not given),Potency,[1],inactive
same,Potency,[2],inactive
same,Potency,[3],inactive
Cc1cccc(O)c1N,Potency,[1],inactive
same,Potency,[2],inactive
same,Potency,[3],inactive
O=C(N/N=C/c1ccccc1O)c1ccncc1,Potency,[1],inactive
same,Potency,[2],inactive
same,Potency,[3],inactive
CC(=O)Nc1ccc(S(=O)(=O)Nc2cc(C)on2)cc1,Potency,[1],inactive
same,Potency,[2],inactive
same,Potency,[3],inactive
CCCOc1sc(C(=O)N2CCC(c3cc(CN)ccc3F)CC2)c(C)c1Br,Potency,[1],73 µM (active)
same,Potency,[3],inactive
O=C1NC2CCCCN2C12CCN(CCCN1c3ccccc3CCc3ccc(Cl)cc31)CC2 (stereo not given),Potency,[1],inactive
same,Potency,[3],inactive
Cc1ccc(C(=O)C(C)CN2CCCCC2)cc1 (stereo not given),Potency,[1],inactive
same,Potency,[3],inactive
COc1ccnc2c1CCCCC2S(=O)c1nc2ccccc2[nH]1 (stereo not given),Potency,[1],inactive
same,Potency,[3],inactive
O=C1CCN(c2ccccc2)N1,Potency,[1],inactive
same,Potency,[3],inactive
CN(C)CCC[C@@]1(c2ccc(F)cc2)OCc2cc(C#N)ccc21,Potency,[1],inactive
same,Potency,[3],inactive
CCCCCCC[N+](CC)(CC)CCCCc1ccc(Cl)cc1,Potency,[1],inactive
same,Potency,[3],inactive
O=c1[nH]cnc2ccccc12,Potency,[1],inactive
same,Potency,[2],inactive
same,Potency,[3],inactive
Cc1cc(O)ccc1N,Potency,[1],inactive
same,Potency,[3],inactive
CN1C(=O)N(c2ccccc2Br)Cc2cnc(Nc3ccc4c(c3)OCC(CO)O4)nc21 (stereo not given),Potency,[1],inactive
same,Potency,[3],inactive
CC(C)(Cc1c[nH]c2ccccc12)NCC(O)COc1ccccc1C#N (stereo not given),Potency,[1],inactive
same,Potency,[3],inactive
CC(C)C[C@@H]1[C@H](c2ccccc2)OC(=O)N1CCCN1CCCCCC1,Potency,[1],inactive
same,Potency,[3],inactive
O=C(O)c1cccc(N(Cc2cccnc2)c2ccc(OC(F)F)c(OC(F)F)c2)c1,Potency,[1],inactive
same,Potency,[3],inactive
c1ccc2c(CC3=NCCN3)cccc2c1,Potency,[1],inactive
same,Potency,[3],inactive
C/C=C1/C(=O)C[C@H]2[C@@H]3CCC4=CC(=O)CC[C@]4(C)[C@H]3CC[C@]12C,Potency,[1],inactive
same,Potency,[3],inactive
CC[N+](CC)(CC)CCOc1ccc(/C=C/c2ccccc2)cc1,Potency,[1],inactive
same,Potency,[2],34.7 µM (active)
same,Potency,[3],inactive
C=C1CC[C@H]2O[C@]2(C)CC[C@@H]2[C@@H]1CC2(C)C,Potency,[1],inactive
same,Potency,[3],inactive
COc1ccccc1N=Nc1c(S(=O)(=O)O)cc2cc(S(=O)(=O)O)cc(NC(C)=O)c2c1O,Potency,[1],inactive
same,Potency,[3],inactive
CCCC[N+](C)(CCCC)CCCC,Potency,[1],inactive
same,Potency,[3],inactive
C1=C\CC/C=C\CC/C=C\CC/1,Potency,[4],inactive
same,Potency,[5],inactive
same,Potency,[1],inactive
same,Potency,[2],inactive
same,Potency,[3],inactive
Cc1ccc2c(c1)CCCN2,Potency,[1],inactive
same,Potency,[3],inactive
COc1cccc(Br)c1,Potency,[1],inactive
same,Potency,[2],inactive
same,Potency,[3],inactive
COc1cc2ncnc(Nc3ccc(F)c(Cl)c3)c2cc1OCCCN1CCOCC1,Potency,[1],inactive
same,Potency,[3],inactive
Cc1c(C)n(CCN(C)C)c2ccc(C(=O)OCCN(C)C)cc12,Potency,[1],inactive
same,Potency,[3],inactive
O=C(c1ccc(F)cc1)C1CCN(CCn2c(=O)[nH]c3ccccc3c2=O)CC1,Potency,[1],inactive
same,Potency,[3],inactive
CN1CCCCC1CCN1c2ccccc2Sc2ccc(S(C)=O)cc21 (stereo not given),Potency,[1],inactive
same,Potency,[3],inactive
CC(=O)c1ccc2c(c1)N(CCCN1CCC(CCO)CC1)c1ccccc1S2,Potency,[1],inactive
same,Potency,[3],inactive
CC(C)C(=O)Nc1cccc(C2CN3CCSC3=N2)c1 (stereo not given),Potency,[1],inactive
same,Potency,[3],inactive
NC1(c2ccc(-c3nc4ccn5c(=O)[nH]nc5c4cc3-c3ccccc3)cc2)CCC1,Potency,[1],inactive
same,Potency,[3],inactive
N=C(N)c1ccc(OCCCOc2ccc(C(=N)N)cc2)cc1,Potency,[1],inactive
same,Potency,[2],inactive
same,Potency,[3],inactive
c1ccc2c(c1)CCCC2C1=NCCN1 (stereo not given),Potency,[1],inactive
same,Potency,[3],inactive
CCC1=C[C@@H]2CN(C1)Cc1c([nH]c3ccccc13)[C@@](C(=O)OC)(c1cc3c(cc1OC)N(C)[C@H]1[C@@](O)(C(=O)OC)[C@H](OC(C)=O)[C@]4(CC)C=CCN5CC[C@]31[C@@H]54)C2,Potency,[1],inactive
same,Potency,[3],inactive
N#C/C(=C1\SCC(c2ccccc2Cl)S1)n1ccnc1 (stereo not given),Potency,[1],inactive
same,Potency,[3],inactive
Cc1oncc1C(=O)Nc1ccc(C(F)(F)F)cc1,Potency,[1],inactive
same,Potency,[3],inactive
C=CC(=O)OCC[N+](C)(C)C,Potency,[1],inactive
same,Potency,[3],inactive
CC(C)=CCC1=C(O)c2ccccc2C(=O)C1=O,Potency,[1],inactive
same,Potency,[3],inactive
C#CCOC(=O)[C@@H](C)Oc1ccc(Oc2ncc(Cl)cc2F)cc1,Potency,[1],inactive
same,Potency,[3],inactive
CN(C)CCC=C1c2ccccc2C=Cc2ccccc21,outcome,[1],inactive
same,outcome,[3],inactive
CCN(CC)CCNC(=O)c1cc(Cl)c(N)cc1OC,Potency,[1],inactive
same,Potency,[3],inactive
CCN(CC)CCCN(c1ccccc1)C1Cc2ccccc2C1,Potency,[2],inactive
[Cu+],Potency,[2],inactive
CCN(CC)CCNc1ccc(CNC=O)c2sc3ccc(OC)cc3c(=O)c12,Potency,[2],39.9 µM (active)
same,Potency,[3],inactive
CCCn1cc[n+](C)c1C,Potency,[2],inactive
same,Potency,[3],inactive
